The list is not random: actives were taken first. Their share in the collection is about 5.5%.
ELG1 DNA repair – ELG1-dependent DNA repair inhibition | HEK293T ELG1-luciferase reporter, luminescence, 16 h; DNA damage induced by 5-fluorouridine | Potency, µM (highest dose often 46.1 µM), inactives show top-dose activity change, negative = inhibition, usual class: inhibitors | 2.3% of 330,000 active | AID 504467; also: potency is read from the fitted curve at half-maximal effect; nearly all actives have a fitted effect of over 55% in size
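Reporter activity after DNA damage by 5-fluorouridine is monitored. Compound-treated cells incubate 16 hr at 37 °C, then ONE-Glo is added for 30 min before luminescence reading.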
FBPA coupling cs – counter-screen for Giardia aldolase inhibitors: coupling enzyme system | coupling enzyme system counterscreen, AmpLite Red fluorescence | activity change, negative = inhibition, % at 58.2 µM, hits read low | 0.67% of 290,000 active; in the data active = activity change below about -30%
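Coupling enzymes only (glyceraldehyde-3-phosphate) + compound, at 57.5 uM final, 10 min RT; add substrate/coupling/AmpLite Red mix, 20 min RT; fluorescence ex 525/em 598 nm. Actives flag coupling-system interference.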
Sfp inh – Sfp phosphopantetheinyl transferase inhibition; 3.5% of 310,000 active; Biochemical Sfp PPTase activity, qHTS; Potency, µM, for inactives: largest response in the series, negative = inhibition, usual class: inhibitors; AID 1490; Q9F4F7;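 also: the enzyme is Sfp with the accession as filed and its product quenches rhodamine fluorescence; potency is read from the fitted curve at half-maximal effect; 0% = enzyme reaction without inhibitor and -100% = no enzyme wells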
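Compounds were incubated with enzyme (final 15 nM) for 15 min at room temperature before substrate addition started the reaction. Fluorescence at 525 nm excitation, 598 nm emission was recorded immediately and after 30 minutes.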
Giardia killer – kills Giardia lamblia. activity change, % at 7.66 µM, hits read low. 0.15% of 340,000 active. Giardia lamblia trophozoite viability; in the data active = activity change below about -80%; inconclusive = between about -30% and that limit;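 also: parasites exposed to compound for two days anaerobically before the ATP read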
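Trophozoite viability was measured as ATP-dependent luminescence, read 15-30 min after reagent addition. Before that, parasites at 100 cells/well were exposed to compounds for 48 h, anaerobically, at 37 deg C.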
* = called active by the depositor; ? = inconclusive; . = not tested or not shown. Unless noted, calls follow the shape of the dose curve; as a rule, active = well fitted curve in the direction sought with a large enough effect; inconclusive = small, poorly fitted or top-dose-only effect, or another doubt; inactive = no such curve, though single readings can be large; an effect the other way counts as inactive or inconclusive. Unless noted, % is scaled to controls: 0 for no effect and ±100 for the full control effect.

SMILES	ELG1 DNA repair	FBPA coupling cs	Sfp inh	Giardia killer
CCCCCCc1nc(C(N)=O)c2[nH]c(=O)n(-c3ccccc3F)c2n1	?	-2	14%	-24
CC1CCN(c2nc(-c3ccco3)c3c(c2C#N)CC(C)(C)OC3)CC1	-11%	0	14µM*	3
O=C(CN1C(=O)c2ccccc2S1(=O)=O)c1ccc(F)cc1	-1%	1	8%	1
COc1cccc(NC(=O)C2CCC(CNS(=O)(=O)c3ccc4c(c3)CC(C)N4C(C)=O)CC2)c1 (stereo not given)	?	1	7%	-5
COc1ccc(N2CCN(C(=O)c3cc(-c4cc(OC)ccc4OC)nc4ccccc34)CC2)cc1	7.3µM*	-3	-1%	16
O=C1NC[C@@H](c2ccccc2)OC(=O)[C@@H](Cc2ccc(F)cc2)CC/C=C/C[C@H]1CC(=O)N(CCO)Cc1ccccc1	13µM*	.	.	-22
Cc1cc(NC(=O)c2cc(-c3ccc(OC(C)C)cc3)nc3ccccc23)no1	-26%	-1	1%	5
CC1CCCN(c2ccc([N+](=O)[O-])s2)C1 (stereo not given)	-5%	2	50µM*	-7
N#Cc1ccc(-c2ccc(F)cc2)nc1SCC(=O)Nc1sc2c(c1C#N)CCC2	6.5µM*	1	17%	11
COc1ccc(Cl)cc1C(=O)n1cnc2ccccc21	4%	1	10%	-6
Cc1onc(-c2ccccc2Cl)c1C(=O)N1CCN(c2ccc(F)cc2)CC1	-17%	0	12%	10
Cc1cc(=O)[nH]c(NCCO)n1	8%	3	22%	-19
CC1(C)OC(c2ccccc2)=C/C(=C/C=N/NC(=O)c2ccncc2)O1	?	-6	-4%	-1
CC(=O)NC1C(=O)N(CCN2CCOCC2)c2ccc(F)cc21 (stereo not given)	-6%	-1	71µM*	15
COC(=O)C1=C(Nc2ccccc2NC(=O)CCCC(=O)O)CSC1	8%	0	79µM*	2
COC(=O)NC(/C(C(=O)OC)=C(\C)NCc1ccccc1)c1ccc(Cl)cc1 (stereo not given)	.	-1	7%	.
CCCn1c(C)nc2c(NCCCN(CC)CC)nc(C)nc21	.	1	11%	.
CCOC(=O)N/N=C1/C[C@@H](O)[C@@H](O)[C@@H]2[C@@H]3C(=O)N(C4CCCCC4)C(=O)[C@H]3CC[C@H]12	.	2	16%	.
O=c1c2ccc([N+](=O)[O-])cc2ncn1CCOc1cccc(Br)c1	18µM*	2	-10%	10
O=C(NCC1CCCCC1)c1cccc(-c2ccc(O)cc2)c1	?	-1	9%	10
N#Cc1ccsc1NC(=O)CCN1CCN(C(c2ccccc2)c2ccccc2)CC1	-21%	-3	6%	-15
O=C(O)CC12CC3CC(C1)CC(n1ncc(N4CCC5(CC4)OCCO5)c(Cl)c1=O)(C3)C2	23µM*	0	7%	9
CCn1c(SCc2cccc(F)c2)nnc1-c1ccncc1	2.6µM*	2	15%	7
Cc1[nH]c2ccccc2c1/C=N/Nc1nc(Nc2ccccc2)nc(N2CCOCC2)n1	23µM*	-1	2%	-3
CCNc1ccc(Br)cc(C(=O)/C=C/c2ccc3c(c2)OCO3)c1=O	-11%	-29	-81%	4
SMILES	ELG1 DNA repair	FBPA coupling cs	Sfp inh	Giardia killer
CC1=CC(=O)C(C(C)C)=CC1=NC(=O)c1ccc(C)cc1	18%	-3	10µM*	2
N#CC1=C2SCN(c3ccccc3)CN2C(=O)CC1c1c(Cl)cccc1Cl (stereo not given)	?	1	5µM*	0
O=C(c1ccc(OC2CCN(CCCc3ccccc3)CC2)cc1)N1CCCC1	.	.	.	-11
CCOc1ccc(C(C)(N)C(=O)O)cc1 (stereo not given)	1%	-2	-8%	0
COc1cc(C(=S)N2CCCC2)cc(OC)c1OC	?	1	50µM*	0
COc1ccc(NC(=O)N2CCC3(CC2)CCN(C(=O)c2cc(C(F)(F)F)cc(C(F)(F)F)c2)CC3)cc1	.	1	25%	.
CCCCc1ccc(-c2csc(/C(C#N)=C\c3ccc(C)o3)n2)cc1	-2%	2	-10%	6
CCN(CC)S(=O)(=O)c1ccc(NC(=O)CNC2CCCCC2)cc1	11%	6	-23%	-9
COc1ccc(/C=N/NC(=O)c2cc(C(C)(C)C)[nH]n2)cc1COc1ccc(F)cc1F	16µM*	0	4%	-1
COc1cc(CNc2ccccc2)c([N+](=O)[O-])cc1OC	-28%	-2	45µM*	-5
COc1ccc(Cl)cc1Nc1nc(-c2sc(NC(=O)CC(C)C)nc2C)cs1	?	-10	-6%	-8
CCOc1ccccc1N1C(=O)CC(Sc2n[nH]c(-c3ccccc3)n2)C1=O (stereo not given)	4%	1	35µM*	5
CCNC(=O)NCc1cccc(Cl)c1	.	.	14%	.
CCOC(=O)c1sc2nc3n(c(=O)c2c1C)CCC(C)CC3 (stereo not given)	-4%	3	22µM*	-6
O=C(N/C(=C\c1ccccc1)C(=O)N1CCOCC1)c1ccccc1Br	?	3	5%	-11
CCCCn1c(N)c(N(CCC(C)C)C(=O)C2CCCC2)c(=O)[nH]c1=O	3%	.	.	1
CC(C)OCCCN1C=C2C(=O)C(C)(OC(=O)C3CCCC3)C(=O)C=C2C=C1c1ccsc1 (stereo not given)	.	-41*	1%	.
CN(C)S(=O)(=O)N1CCN(CC(O)COc2ccc3cc(Br)ccc3c2)CC1 (stereo not given)	23µM*	1	-17%	3
COCCN(C(=O)COC(=O)C1CCC(C(C)(C)C)CC1)c1c(N)n(Cc2ccccc2)c(=O)[nH]c1=O (stereo not given)	-3%	.	.	15
COc1ccc(OCCCC(=O)OCC(=O)NNC(=O)c2ccc([N+](=O)[O-])cc2)cc1	?	.	.	-2
COc1ccc([C@H]2CC(=O)C=C(c3ccc(Cl)c(C(F)(F)F)c3)C2)cc1OC	?	.	.	-17
COc1ccc(N=Cc2nc(-c3ccccc3)oc2OC(=O)c2ccccc2)cc1	?	-1	-17%	-10
Cc1ccc(-c2nc3cnccn3c2Nc2ccc3c(c2)OCCO3)o1	?	2	35µM*	-8
O=[N+]([O-])c1nn(-c2ccc3c(c2)OCCO3)n(O)c1=NC1CCN(Cc2ccccc2)CC1	?	-3	16%	-82*
O=C1[C@@H]2C(c3cccnc3)=NO[C@@H]2C(=O)N1c1ccc2ccccc2c1	3%	-1	50µM*	-5
SMILES	ELG1 DNA repair	FBPA coupling cs	Sfp inh	Giardia killer
CC(=O)O[C@@H]1CC2C(C)(C)C(=O)C=C[C@]2(C)C2CC[C@]3(C)C(=CC[C@H]3C3CO[C@@H](C(C)(C)O)[C@H](O)C3)[C@@]21C (stereo not given in full)	.	0	89µM*	.
N#Cc1c(NC(=O)c2ccco2)sc2c1CCC2	?	.	-4%	1
O=C(NC(=S)Nc1ccccn1)c1ccc(-c2ccccc2)cc1	?	.	3%	-90*
Cc1cccc(NC(=O)C2CCCN(C(=O)Nc3ccc(F)cc3)C2)c1 (stereo not given)	-2%	0	15%	0
NS(=O)(=O)c1ccc(NC(=O)CN2CCN(S(=O)(=O)c3cccs3)CC2)cc1	-4%	.	.	-6
CCCC(=O)N1CCN(c2ccc(NC(=O)c3ccc([N+](=O)[O-])o3)cc2Cl)CC1	?	-9	16%	-82*

High-throughput results as filed in PubChem BioAssay.
